Most compounds without a hit are left out; they make up all but 1.8% or so of the library.
GLP-1R agonist – agonists of human GLP-1 receptor; HEK293 GLP-1R CRE-luciferase, luminescence, 4-6 h; cells express a hypersensitive GLP-1R form; actives 0.007% (n = 380,000); P43220; Potency, µM (doses to about 45.6 µM), hits mostly activators
Target sequence (P43220 whole entry, looked up): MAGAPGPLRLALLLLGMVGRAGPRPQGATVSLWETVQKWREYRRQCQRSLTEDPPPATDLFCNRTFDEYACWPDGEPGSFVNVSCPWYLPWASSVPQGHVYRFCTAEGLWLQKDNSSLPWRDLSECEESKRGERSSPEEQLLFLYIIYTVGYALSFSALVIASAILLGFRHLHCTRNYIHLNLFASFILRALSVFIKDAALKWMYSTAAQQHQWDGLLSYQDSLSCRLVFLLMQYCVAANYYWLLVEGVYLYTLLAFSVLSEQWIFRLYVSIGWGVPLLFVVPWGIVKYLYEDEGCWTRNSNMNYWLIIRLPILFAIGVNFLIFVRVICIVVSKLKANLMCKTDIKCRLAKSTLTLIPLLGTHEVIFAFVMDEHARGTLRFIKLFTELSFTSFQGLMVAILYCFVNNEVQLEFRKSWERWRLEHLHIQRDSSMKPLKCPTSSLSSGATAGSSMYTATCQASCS
Tb PFK inh-1 – T. brucei PFK enzyme inhibition. O15648. T. brucei PFK, ADP-Glo luminescence. Potency, µM (highest dose often 57.5 µM), hits mostly inhibitors. actives 0.17% (n = 330,000); also: nearly all actives have a fitted effect of over 60% in size
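PFK 1.25 nM, F6P 0.5 mM, ATP 0.1 mM, 0.1 M TEA pH 8.0, 5 mM MgCl2, 0.01% Tween20, 0.1% BSA; 45 min RT. ADP-Glo readout. qHTS titration up to 57 uM; curves fitted, compounds curve-classed.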
GLP1R cytotox – cytotoxic in the GLP-1 receptor inverse agonist counter-screen; HEK293 cAMP-luciferase reporter cells, luminescence, 24 h; Potency, µM (series often up to 38.3 µM), hits mostly inhibitors; actives 0.13% (n = 410,000);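 also: loss of luciferase light is scored as toxicity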
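Cells in DMEM/10% Nu serum/1% pen-strep, 1536-well format. Pre-incubated 12 h, dosed with 23 nL compound, incubated a further 24 h. Luciferase detection, 12 min at room temp, luminescence.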
Pin1 inh – inhibitors of human Pin1; Pin1 FP peptide displacement, HiFluor488, 10 min; Potency, µM (doses to about 115 µM), most hits filed as inhibitors; actives 0.009% (n = 390,000); AID 504891; active = well fitted inhibition curve with a large enough effect in the polarisation, with a control signal flat, not every such curve was filed as active; inconclusive = small, poorly fitted or top-dose-only effect, or effect the other way, or a change in a side signal; inactive = no such curve, though single readings can be large or run the other way; the % refers to the polarisation
Target sequence (Q13526 whole entry, looked up): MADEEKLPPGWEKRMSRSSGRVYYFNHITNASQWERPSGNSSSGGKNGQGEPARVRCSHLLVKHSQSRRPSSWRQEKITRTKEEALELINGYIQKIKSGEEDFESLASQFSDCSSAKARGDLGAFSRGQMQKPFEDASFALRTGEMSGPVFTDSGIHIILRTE
GLP-1R inv ag – inverse agonists of human GLP-1 receptor; P43220; HEK293 GLP-1R CRE-luciferase, luminescence, 24 h; GLP-1R form is constitutively active; Potency, µM (top dose mostly 38.3 µM), hits mostly inhibitors; actives 1.6% (n = 410,000); AID 624417; also: nearly all actives have a fitted effect of over 55% in size
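Inverse agonism was detected as reduced cAMP-driven luciferase luminescence after 24 h compound treatment. The cells were HEK293 clones expressing constitutively active human GLP-1R with the reporter. Reporter-only and GPR119 cell lines served as counterscreen controls.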
Tb PGK inh – blocks T. brucei phosphoglycerate kinase; PGK/GAPDH coupled, Kinase-Glo luminescence, 60 min; Potency, µM (doses to about 57.5 µM), hits mostly inhibitors; actives 0.043% (n = 380,000); AID 602233; also: nearly all actives have a fitted effect of over 60% in size
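Luminescent ATP detection (Kinase-Glo Plus) follows a 60-minute room-temperature incubation, with wells lacking PGK as controls. Buffer: 100 mM TEA (pH 7.6), 5 mM MgCl2, 0.01% Tween-20. Coupling enzyme GAPDH (100 nM final) supplies unstable 1,3-BPG in-well.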
TbPFK ATP – inhibits T. brucei PFK measured by ATP depletion. shares compounds with Tb PFK inh-1. Tb PFK enzyme, ATP depletion, Kinase-Glo Plus luminescence. Potency, µM (doses to about 57.5 µM). actives 47% (n = 1,100); calls by dose curve; also: nearly all actives have a fitted effect of over 60% in size
Tb PFK inh-2 – T. brucei PFK enzyme inhibition, hit validation | Potency, µM (highest dose often 57.5 µM), actives largely listed as inhibitors | actives 41% (n = 1,100) | shares compounds with Tb PFK inh-1 | purified T. brucei PFK, ADP-Glo luminescence, 45 min; also: nearly all actives have a fitted effect of over 60% in size
Large screens that a line does not name were inactive (follow-up assays come after a bar, where shown). Unless noted, calls follow the shape of the dose curve; as a rule, active = well fitted curve in the direction sought with a large enough effect; inconclusive = small, poorly fitted or top-dose-only effect, or another doubt; inactive = no such curve, though single readings can be large; an effect the other way counts as inactive or inconclusive.

CCOC(=O)c1cnc2c(ccc3ccccc32)c1Nc1ccc(C(C)=O)cc1	none (no result: GLP-1R agonist, Tb PFK inh-1)
CCOc1ccc(NCc2cccn2-c2nnc(N3CCC(C(=O)NCc4ccc(C)cc4)CC3)s2)cc1	GLP-1R inv ag inconclusive (no result: GLP-1R agonist, Tb PFK inh-1, Tb PGK inh)
O=C(O)CC(C(=O)O)N1C(=O)/C(=C/C=C/c2ccco2)SC1=S (stereo not drawn)	Tb PFK inh-1 8.49µM, Pin1 inh inconclusive, Tb PGK inh 4.47µM | TbPFK ATP 2.13µM | Tb PFK inh-2 6.01µM
O=C1c2cccc3c(O)ccc(c23)C(=O)N1c1ccc(Cl)cc1	Pin1 inh inconclusive, GLP-1R inv ag inconclusive
O=C(O)C(c1ccccc1)N1C(=O)/C(=C\c2ccc(O)c(O)c2)SC1=S (stereo not drawn)	Tb PFK inh-1 inconclusive, GLP1R cytotox inconclusive, Tb PGK inh inconclusive
O=C1NC(=O)N(c2ccccc2)C(=O)/C1=C/C=C/c1ccco1	Tb PFK inh-1 inconclusive, Pin1 inh inconclusive
CCC1CC2CC3c4[nH]c5ccc(OC)cc5c4CCN(C2)C13 (stereo not drawn)	none (no result: Tb PFK inh-1, GLP1R cytotox, Pin1 inh, GLP-1R inv ag, Tb PGK inh)
Cc1ccc(NC(=O)COc2ccc(Cl)cc2Cl)cc1S(=O)(=O)N1CCOCC1	Tb PFK inh-1 inconclusive, GLP-1R inv ag inconclusive | TbPFK ATP inconclusive | Tb PFK inh-2 inconclusive
CCN(C(=O)COC(=O)Cc1ccccc1)c1c(N)n(Cc2ccccc2)c(=O)[nH]c1=O	none
O=C(COc1ccc(Cl)cc1Cl)Nc1ccc(CN2CCCCC2)cc1	GLP-1R inv ag inconclusive
COc1cccc(CN2CCCC(C(=O)Nc3ccc(-c4cscn4)cc3)C2)c1 (stereo not drawn)	GLP1R cytotox inconclusive, GLP-1R inv ag inconclusive
Cc1nnc(SCc2ccc(Cl)c(Cl)c2)s1	Tb PFK inh-1 23.9µM | TbPFK ATP 10.7µM | Tb PFK inh-2 13.5µM
CC12CCC3c4ccc(O)c([N+](=O)[O-])c4CCC3C1CCC2=O (stereo not drawn)	none (no result: Tb PFK inh-1, Pin1 inh)
CCOC(=O)c1cc(-c2ccccc2)n(CCCC(=O)Nc2ccc(C)c(C)c2)c1C	GLP-1R inv ag inconclusive (no result: GLP-1R agonist, Tb PFK inh-1)
Cc1ccc(NC(=O)/C=C/c2ccco2)nc1	GLP1R cytotox inconclusive
CC(C)CC(N)c1csc(NC(=O)C(c2ccccc2)c2ccccc2)n1 (stereo not drawn)	GLP1R cytotox inconclusive, GLP-1R inv ag inconclusive (no result: Tb PFK inh-1, Pin1 inh, Tb PGK inh)
C[C@]12CC[C@@H]3c4ccc(O)c(O)c4CC[C@H]3[C@@H]1CC[C@@H]2O	Tb PFK inh-1 13µM, GLP1R cytotox inconclusive | TbPFK ATP 7.6µM | Tb PFK inh-2 13µM
CC(C)c1ccc(C(=O)CC2(O)C(=O)N(CCc3ccccc3)c3ccc(Cl)cc32)cc1 (stereo not drawn)	GLP1R cytotox inconclusive, GLP-1R inv ag inconclusive (no result: Tb PFK inh-1)
Cc1nnc(Sc2cc(NCCCO)c([N+](=O)[O-])c3nonc23)s1	Tb PFK inh-1 6.01µM, GLP1R cytotox inconclusive, Pin1 inh inconclusive, GLP-1R inv ag inconclusive | TbPFK ATP 1.9µM | Tb PFK inh-2 3.38µM
Fc1ccc(CNc2ncnc3cc(Cl)ccc23)cc1	Tb PFK inh-1 19µM, GLP-1R inv ag inconclusive | TbPFK ATP inconclusive | Tb PFK inh-2 27µM
O=C(O)CC1S/C(=N/N=C/C=C/c2ccccc2[N+](=O)[O-])NC1=O (stereo not drawn)	Tb PFK inh-1 inconclusive | TbPFK ATP inactive | Tb PFK inh-2 inconclusive
Cc1noc(NS(=O)(=O)c2ccc(NC(=O)c3cnc4scc(C)n4c3=O)cc2)c1C	Tb PFK inh-1 inconclusive, Pin1 inh inconclusive | TbPFK ATP inactive | Tb PFK inh-2 inconclusive
Cc1cccc(CN2CCc3nc(N4CCN(c5ccccn5)CC4)ncc3C2)c1	GLP-1R inv ag inconclusive (no result: GLP-1R agonist, Tb PFK inh-1)
O=C(/C=C/c1ccco1)NCc1ccco1	Tb PFK inh-1 inconclusive | TbPFK ATP 21.3µM | Tb PFK inh-2 inconclusive
Cc1ccc(CNc2cc(C)nc3nc(-c4ccc(C)cc4)nn23)cc1	Pin1 inh inconclusive (no result: Tb PFK inh-1)
CCCCNCCOc1ccccc1-c1ccccc1	GLP1R cytotox inconclusive
Cc1nn(Cc2ccc(Cl)c(Cl)c2)c(C)c1NC(=O)c1cc(-c2ccco2)on1	Tb PFK inh-1 4.78µM | TbPFK ATP 2.69µM | Tb PFK inh-2 6.01µM
O=C(COc1ccc(Cl)cc1Cl)Nc1cccnc1	Tb PFK inh-1 inconclusive | TbPFK ATP inconclusive | Tb PFK inh-2 inconclusive
O=C1NC(=S)S/C1=C/c1ccc(N2CCOCC2)o1	Tb PFK inh-1 26.9µM, GLP1R cytotox inconclusive, Pin1 inh inconclusive | TbPFK ATP inactive | Tb PFK inh-2 inactive
O=C(Nc1ccc(Cl)cc1)Nc1ccc(S(=O)(=O)Nc2ncccn2)cc1	Tb PFK inh-1 15.1µM | TbPFK ATP 8.49µM | Tb PFK inh-2 26.9µM
Cc1noc(NS(=O)(=O)c2ccc(NC(=O)COc3ccc(Cl)cc3Cl)cc2)c1C	Tb PFK inh-1 12µM | TbPFK ATP 5.36µM | Tb PFK inh-2 12µM
CCc1ccc(NC(=O)Cn2c(=O)oc3cc(S(=O)(=O)NCc4ccccc4)ccc32)cc1	Pin1 inh inconclusive, GLP-1R inv ag inconclusive (no result: GLP-1R agonist, Tb PFK inh-1)
C[C@]12CC[C@@H]3c4cc(O)c(O)cc4CC[C@H]3[C@@H]1CC[C@@H]2O	Tb PFK inh-1 inconclusive, GLP-1R inv ag inconclusive | TbPFK ATP 3.4µM | Tb PFK inh-2 4.8µM
O=C(O)CC1S/C(=N/N=C/c2ccc(-c3ccc(Cl)cc3[N+](=O)[O-])o2)NC1=O (stereo not drawn)	Tb PFK inh-1 inconclusive, Pin1 inh inconclusive | TbPFK ATP inactive | Tb PFK inh-2 inconclusive
O=C(CSc1ccccc1)Nc1ccc(S(=O)(=O)Nc2ncccn2)cc1	Tb PFK inh-1 inconclusive | TbPFK ATP inconclusive | Tb PFK inh-2 inactive
O=c1c2ccccc2nc(/C=C\c2ccccc2[N+](=O)[O-])n1-c1ccccc1O	none
CC1Cc2cc(/C(O)=C3/C(=O)C(=O)N(CCCn4ccnc4)C3c3cccc([N+](=O)[O-])c3)ccc2O1 (stereo not drawn)	Tb PFK inh-1 11µM | TbPFK ATP 6.7µM | Tb PFK inh-2 21µM
O=C(Nc1ccc(Cc2ccncc2)cc1)c1ccc(Cl)c([N+](=O)[O-])c1	Tb PFK inh-1 21.3µM | TbPFK ATP 21.3µM | Tb PFK inh-2 inconclusive
O=C(Nc1ccc(F)cc1)NC1CCN(Cc2ccccc2)CC1	GLP-1R inv ag inconclusive

Assay outcomes from PubChem.
